# PubChem BioAssay AID743291 (Broad Institute, 2014)
# Results with a measured potency or affinity are listed apart. Calls of active or inactive are those of the source.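 How the source made its calls: active means signal drop with fitted half-maximal dose at most twice the top valid dose, active in every repeat; inconclusive means repeats disagree, or flat partial inhibition, or poor fit; inactive means inactive in every repeat, including opposite effects.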
# Biological target: Caspase-3 (Homo sapiens) (UniProt P42574)
# Sequence (P42574 whole entry, looked up): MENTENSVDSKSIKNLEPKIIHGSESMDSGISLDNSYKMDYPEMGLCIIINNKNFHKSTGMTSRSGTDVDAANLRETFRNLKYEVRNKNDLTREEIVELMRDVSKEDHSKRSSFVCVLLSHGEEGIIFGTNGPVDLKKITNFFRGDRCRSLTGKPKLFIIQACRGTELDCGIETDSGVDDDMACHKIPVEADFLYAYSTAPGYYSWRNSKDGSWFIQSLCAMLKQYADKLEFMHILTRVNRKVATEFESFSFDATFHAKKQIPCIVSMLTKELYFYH
# Test: caspase-3 enzyme inhibitors, selectivity check, dose response, selectivity assay for caspase-6 allosteric inhibitor project, biochemical, fluorescence, cherry-picked samples (AID 743291)
compound,measurement,value
CN1CCc2cc3c(c4c2C1Cc1ccccc1-4)OCO3 (stereo unspecified),outcome,inactive
